From PubChem BioAssay
LDHA inh: qHTS assay for inhibitors of human lactate dehydrogenase; L-lactate dehydrogenase A chain (Homo sapiens), P00338; purified LDHA, NADH/diaphorase-resazurin fluorescence; active compounds read low; activity change, % (values are at about 110 or 230 µM); 0.15% of 480,000 active; AID 1347041, 2019; in the data active means activity change below about -30%
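Human LDH5 at 2 nM final in Tris HCl pH 7.4 with 0.06 mM NADH and 0.2 mM pyruvate, reacted 5 minutes at room temperature. Remaining NADH coupled via diaphorase/resazurin; resorufin fluorescence read at 0 and 20 minutes, normalized to enzyme-free and DMSO wells.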
TRHR enhancer: qHTS for Small Molecule Agonists and Allosteric Enhancers of Human TRH Receptor: Primary Screen for Enhancers; Thyrotropin-releasing hormone receptor (Homo sapiens), P34981; TRHR cells, fluo-8 calcium fluorescence, EC20 TRH enhancement; enhancement, % at 2 µM; 0.66% of 360,000 active; AID 493056, 2011; in the data active means enhancement above about 30%
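TRHR-expressing cells loaded with fluo-8 calcium dye were read kinetically (ex 480/em 530) during compound addition, then stimulated with an EC20 of TRH (10 nM final). Enhancement of the Gq-mediated intracellular calcium response was scored.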
D1 PAM: Potentiators of Human D1 Dopamine Receptor: qHTS; D(1A) dopamine receptor (Homo sapiens), P21728; AID 504651, 2011; 0.036% of 360,000 active; potentiation, % at 10 µM; HEK293 TREx D1 cells, calcium flux, dopamine EC20 potentiation; in the data active means potentiation above about 30%
Target sequence (P21728 whole entry, looked up): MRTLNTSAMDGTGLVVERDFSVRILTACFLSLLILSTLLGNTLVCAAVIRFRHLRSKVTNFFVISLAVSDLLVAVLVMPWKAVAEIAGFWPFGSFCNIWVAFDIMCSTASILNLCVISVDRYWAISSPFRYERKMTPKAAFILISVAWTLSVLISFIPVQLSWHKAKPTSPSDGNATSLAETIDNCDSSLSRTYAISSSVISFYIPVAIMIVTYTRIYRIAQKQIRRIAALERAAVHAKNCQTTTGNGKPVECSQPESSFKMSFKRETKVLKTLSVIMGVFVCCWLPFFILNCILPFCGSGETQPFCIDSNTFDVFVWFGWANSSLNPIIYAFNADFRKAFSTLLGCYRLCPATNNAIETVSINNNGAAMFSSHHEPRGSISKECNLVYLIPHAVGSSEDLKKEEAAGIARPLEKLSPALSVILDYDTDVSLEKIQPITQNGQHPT
D1 ag: Allosteric Agonists of the Human D1 Dopamine Receptor: qHTS. HEK293 T-REx D1 cells, calcium flux, agonist mode. activation, % at 2 µM. 1% of 360,000 active
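Agonism was scored from calcium flux recorded over 180 s (1 read/s) after pintool compound addition, following a 10-cycle baseline. Cells were inducible force-coupled HEK293 TREx D1, plated overnight at 30 C and loaded with no-wash calcium dye.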
D1 antagonist: Antagonist of Human D 1 Dopamine Receptor: qHTS | D(1A) dopamine receptor (Homo sapiens), P21728 | HEK293 TREx D1 cells, calcium flux, dopamine EC80; active compounds read low | activity change, negative = inhibition, % at 10 µM | 3.2% of 360,000 active; in the data active means activity change below about -30%
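Calcium flux readout: force-coupled, inducible Hek293 Trex D1 line, cells induced overnight at 30 C with tetracycline, dye-loaded 30–90 min at RT. Antagonism scored against EC80 dopamine challenge given 180 s after compound.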
TRHR ag: qHTS for Small Molecule Agonists and Allosteric Enhancers of Human TRH Receptor: Primary Screen for Agonists | Thyrotropin-releasing hormone receptor (Homo sapiens), P34981 | TRHR cells, calcium flux fluo-8, FDSS agonist mode | activation, % at 2 µM | 0.18% of 360,000 active | AID 493084, 2011
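TRHR-expressing cells, plated overnight in medium with 10% serum, were loaded with fluo-8 calcium dye at room temperature. After a 10 s baseline, library compound was pin-added and calcium release was recorded kinetically (ex 480/em 530) as agonist response.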
Hits are given with their value; . = inactive; / = no result given; ! = not active in a repeat. Only some compounds are listed: those with a hit (about 3.6% of all), similar ones and a draw of the others. Unless noted, no stated cut-off is given here; in the data, active means activation above about 30%; inactive means the rest.

SMILES | LDHA inh | TRHR enhancer | D1 PAM | D1 ag | D1 antagonist | TRHR ag
C[C@@H]1CN(CCCn2c3ccccc3c3ccccc32)C[C@H](C)N1 | / | . | . | 40 | . | .
CCOc1ccccc1NS(=O)(=O)c1ccc2[nH]c(=O)[nH]c2c1 | . | . | . | . | . | .
COc1ccccc1NC(=O)OCC#CCOC(=O)Nc1ccccc1OC | . | . | . | . | -58 | .
CNCc1ccccc1Sc1cccc2ccccc12 | . | . | . | 59.5 | . | .
COc1ccccc1Nc1sc(C(=O)c2ccc(F)cc2)c(N)c1S(=O)(=O)c1ccc(C)cc1 | . | . | . | 32 | . | .
CCOC(=O)Cn1cnc2c(cnn2-c2ccc(Cl)cc2)c1=O | . | . | . | . | -49 | .
CC(Oc1cccc(Cl)c1)C(=O)Nc1ccc(S(=O)(=O)N(C)C2CCN(C)CC2)cc1 (stereo not given) | . | . | . | 94 | -62 | .
COc1ccc(C(=O)/C=C2\Sc3ccccc3N2C)cc1 | . | . | . | . | . | .
Cc1ccc(-n2nnc3c(=O)n(CC(=O)NCc4ccccc4)cnc32)cc1 | . | . | . | . | . | .
Clc1ccc(/C=N/Nc2ccccn2)cc1 | . | . | . | . | -31 | .
CCOC(=O)CSC1=N/C(=C\c2cccnc2)C(=O)N1c1ccc(OC)cc1 | . | . | . | . | . | .
Cc1cc(C)n2nc(SCN3C(=O)c4ccccc4C3=O)nc2n1 | . | . | . | . | -33 | .
Nc1nc(C2CC2)c(Sc2sc(N)nc2C2CC2)s1 | . | . | . | . | -49 | .
O=C(Nc1cccc(Cl)c1)Nc1ccon1 | . | 39 | . | . | . | .
Cc1ccc(C(O)CNC(=O)c2cccc(C)c2)cc1 (stereo not given) | . | / | / | / | / | /
COC(=O)c1ccc(CSc2ccc3nnc(-c4cccc(F)c4)n3n2)o1 | . | . | . | . | -30 | .
CC(C)Cn1cnc2c1c(=O)n(CC(=O)NC(C)CCc1ccccc1)c(=O)n2Cc1ccccc1 (stereo not given) | . | / | / | / | / | /
CCN1C(=O)C2(CC(=O)Nc3[nH]ncc32)c2cc(C)ccc21 (stereo not given) | . | / | / | / | / | /
Cc1ccc(OCCOCCN2CCN(C)CC2)c([N+](=O)[O-])c1 | -46 | . | . | . | . | .
CCOc1ccc(OCC)c(C(=O)NCc2coc(-c3cccs3)n2)c1 | . | / | / | / | / | /
CN(C)c1ccc(/C=c2\sc3nc(-c4ccccc4)nn3c2=O)cc1 | / | . | . | . | -57 | .
COc1ccc(OCC(=O)Nc2ccc(-c3nc4cc(C)c(C)cc4o3)cc2)cc1 | . | . | . | . | -30.5 | .
Cc1cc(NC(=O)c2ccc(F)cc2)cc(-c2nc3ccccc3o2)c1O | . | / | / | / | / | /
Cc1cccc(CNC(=O)c2cc3cc(S(=O)(=O)N4CCCCC4)ccc3n2C)c1 | . | . | . | . | -46.3 | .
COc1ccccc1C(=O)Nc1c(C(=O)c2ccccc2)oc2ccccc12 | . | . | . | . | . | .
SMILES | LDHA inh | TRHR enhancer | D1 PAM | D1 ag | D1 antagonist | TRHR ag
O=S(=O)(NC1CCCCC1N1CCOCC1)c1ccc(Cl)cc1 (stereo not given) | . | . | . | . | . | .
O=C(Cn1cc(Br)c(=O)[nH]c1=O)N1CCCCCC1 | . | / | / | / | / | /
Nc1cnc(-c2ccccc2)nc1Cl | . | . | . | . | -39 | .
O=C(COc1ccc(Cl)cc1)Nc1nc2n(n1)C(c1ccc(Cl)cc1)CC(=O)N2 (stereo not given) | . | / | / | / | / | /
Cc1sc2ncnc(N3CCC(C(=O)NNC(=O)COc4ccccc4F)CC3)c2c1C | . | . | . | . | -40.3 | .
Cc1ccc(NC(=O)CSc2ccc(C(N)=O)cc2[N+](=O)[O-])cc1C | . | . | . | . | / | .
c1ccc(-c2cnc(-c3ccccc3)nc2)cc1 | . | . | . | . | . | .
Cc1ccc(OCC(=O)NNC(=S)NC(=O)C(C)(C)C)c(Br)c1 | . | . | . | 82 | . | .
Oc1[nH]c2ccccc2c1N=Nc1ccccc1F | . | . | . | 39 | . | .
CCCCS(=O)(=O)CC(=O)O | . | / | / | / | / | /
Cc1ccccc1C(=O)N/N=C1\CC(=O)CC(C)(C)C1 | . | / | / | / | / | /
COc1ccccc1-[n+]1c(C)cc(/C=C2\Sc3ccccc3N2C)cc1C | . | 90 | . | 42 | . | 61
OC(COCCOc1ccc(Br)cc1)CN1CCN(Cc2ccccc2)CC1 (stereo not given) | . | . | . | . | -31 | .
COC(=O)/C=C(\C)N=Nc1c(O)[nH]c2ccccc12 | . | . | . | 144 | . | .
Clc1ccc(-c2nnc(CSc3nc4ccc(Cl)cc4[nH]3)o2)cc1 | . | / | / | / | / | /
COc1ccccc1C(CC(=O)c1ccccc1)CC(=O)c1ccccc1 | . | . | . | 30.1 | . | .
CSc1cccc(NC(=S)N(CCC(C)C)C(C)c2ccncc2)c1 (stereo not given) | . | . | . | . | -34.0 | .
O=C(NCC(c1ccco1)N1CCCC1)c1cccc(S(=O)(=O)Nc2ccc(F)cc2)c1 (stereo not given) | . | . | . | . | . | .
Cc1cc(C(=O)N(Cc2ccco2)C2CC2)sc1C | . | / | / | / | / | /
COc1ccc(CNC(=O)COC(=O)c2ccc(S(=O)(=O)NCc3ccco3)cc2)cc1 | . | / | / | / | / | /
CC(OC(=O)CCCN=C1NS(=O)(=O)c2ccccc21)C(=O)N(C)c1ccccc1 (stereo not given) | . | . | . | . | . | .
Cn1c(=O)n(CC#N)c2ccccc21 | . | . | . | . | . | .
CC(=O)Nc1sc2c(c1-c1nc3ccccc3s1)CCN(C(C)C)C2 | . | . | . | 74 | . | 130
Fc1ccccc1CNC(=S)Nc1cccc(C(F)(F)F)c1 | . | . | . | . | -44 | .
CCCn1nc(C(=O)N2CCN(CC(=O)N3CCCCC3)CC2)c2ccccc2c1=O | . | / | / | / | / | /
Cc1ccc(S(=O)(=O)N2CCCN(C(C)c3nc4ccccc4c(=O)[nH]3)CC2)cc1 (stereo not given) | . | . | . | . | -38 | .
O=C(Cc1ccccc1)NCCN1CCCC1 | . | . | . | . | -39.3 | .
Cc1oc2cc(O)ccc2c(=O)c1Oc1ccc(F)cc1 | . | . | . | . | . | .
